According to the supplement of paper PMC12645437, “Orthogonal IMiD-Degron Pairs Induce Selective Protein Degradation in Cells” (ACS Chemical Biology, 2025):
Whole data set: some 8,300 sequences, median “log2 fold change of degron read counts, EGFP-low vs EGFP+ sorted cells (limma voom), compound-induced degradation” near -1.1, cut for the highest 2% near 3.2. Many of the other results were omitted from the sample, so the highest values are more common in it than they were.

T1: CRBN, Q96SW2
T1 chain: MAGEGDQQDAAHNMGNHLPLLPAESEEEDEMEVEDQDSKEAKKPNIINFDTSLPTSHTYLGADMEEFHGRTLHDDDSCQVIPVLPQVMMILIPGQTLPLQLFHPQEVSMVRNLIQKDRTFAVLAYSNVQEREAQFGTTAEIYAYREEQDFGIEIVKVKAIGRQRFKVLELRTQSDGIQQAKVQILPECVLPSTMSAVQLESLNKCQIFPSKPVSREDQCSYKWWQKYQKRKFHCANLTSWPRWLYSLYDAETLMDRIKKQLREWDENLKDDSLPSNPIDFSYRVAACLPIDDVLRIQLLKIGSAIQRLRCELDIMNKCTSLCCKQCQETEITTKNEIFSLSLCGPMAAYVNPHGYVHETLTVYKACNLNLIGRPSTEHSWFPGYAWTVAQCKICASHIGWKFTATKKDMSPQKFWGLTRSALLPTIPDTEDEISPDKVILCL

B1: 46F_47V_49E_50I_52G_53R_54K_55F_67L_, Q9UKT9 (peptide)
chain: FVCEICGRKFTQKGNLLRHIKL
B2: 46L_47L_49E_50I_52G_53F_54I_55C_67L_, Q9UKT9 (peptide)
chain: LLCEICGFICTQKGNLLRHIKL
B3: 46F_47H_49P_50I_52G_53R_54Q_55F_67L_, Q9UKT9 (peptide)
chain: FHCPICGRQFTQKGNLLRHIKL
B4: 46L_47C_49P_50I_52G_53F_54P_55C_67L_, Q9UKT9 (peptide)
chain: LCCPICGFPCTQKGNLLRHIKL
B5: 46L_47S_49P_50I_52G_53F_54R_55C_67L_, Q9UKT9 (peptide)
chain: LSCPICGFRCTQKGNLLRHIKL
B6: 46L_47I_49P_50I_52G_53F_54P_55C_67L_, Q9UKT9 (peptide)
chain: LICPICGFPCTQKGNLLRHIKL
B7: 46L_47K_49P_50I_52G_53F_54R_55C_67L_, Q9UKT9 (peptide)
chain: LKCPICGFRCTQKGNLLRHIKL
B8: 46L_47H_49P_50I_52G_53F_54R_55C_67L_, Q9UKT9 (peptide)
chain: LHCPICGFRCTQKGNLLRHIKL
B9: 46L_47N_49P_50I_52G_53F_54R_55C_67L_, Q9UKT9 (peptide)
chain: LNCPICGFRCTQKGNLLRHIKL
B10: 46L_47Q_49P_50I_52G_53F_54E_55C_67L_, Q9UKT9 (peptide)
chain: LQCPICGFECTQKGNLLRHIKL
B11: 46L_47R_49P_50I_52G_53F_54P_55C_67L_, Q9UKT9 (peptide)
chain: LRCPICGFPCTQKGNLLRHIKL
B12: 46L_47M_49P_50I_52G_53F_54E_55C_67L_, Q9UKT9 (peptide)
chain: LMCPICGFECTQKGNLLRHIKL
B13: 46L_47V_49P_50I_52G_53F_54E_55C_67L_, Q9UKT9 (peptide)
chain: LVCPICGFECTQKGNLLRHIKL
B14: 46L_47F_49P_50I_52G_53F_54R_55C_67L_, Q9UKT9 (peptide)
chain: LFCPICGFRCTQKGNLLRHIKL
B15: 46L_47A_49P_50I_52G_53F_54R_55C_67L_, Q9UKT9 (peptide)
chain: LACPICGFRCTQKGNLLRHIKL
B16: 46F_47C_49P_50V_52G_53A_54M_55F_67L_, Q9UKT9 (peptide)
chain: FCCPVCGAMFTQKGNLLRHIKL
B17: 46F_47G_49N_50V_52G_53A_54C_55F_67L_, Q9UKT9 (peptide)
chain: FGCNVCGACFTQKGNLLRHIKL
B18: 46F_47R_49E_50I_52G_53H_54A_55F_67L_, Q9UKT9 (peptide)
chain: FRCEICGHAFTQKGNLLRHIKL
B19: 46F_47A_49N_50V_52G_53A_54E_55F_67L_, Q9UKT9 (peptide)
chain: FACNVCGAEFTQKGNLLRHIKL
B20: 46F_47M_49S_50V_52G_53H_54C_55F_67L_, Q9UKT9 (peptide)
chain: FMCSVCGHCFTQKGNLLRHIKL
B21: 46F_47I_49N_50Q_52G_53R_54S_55F_67L_, Q9UKT9 (peptide)
chain: FICNQCGRSFTQKGNLLRHIKL
B22: 46F_47A_49E_50Q_52G_53A_54K_55F_67L_, Q9UKT9 (peptide)
chain: FACEQCGAKFTQKGNLLRHIKL
B23: 46L_47T_49E_50I_52G_53F_54E_55C_67L_, Q9UKT9 (peptide)
chain: LTCEICGFECTQKGNLLRHIKL
B24: 46F_47S_49P_50I_52G_53H_54V_55F_67L_, Q9UKT9 (peptide)
chain: FSCPICGHVFTQKGNLLRHIKL
B25: 46F_47L_49D_50V_52G_53A_54K_55F_67L_, Q9UKT9 (peptide)
chain: FLCDVCGAKFTQKGNLLRHIKL
B26: 46F_47L_49E_50I_52G_53H_54C_55F_67L_, Q9UKT9 (peptide)
chain: FLCEICGHCFTQKGNLLRHIKL
B27: 46F_47M_49E_50I_52G_53H_54T_55F_67L_, Q9UKT9 (peptide)
chain: FMCEICGHTFTQKGNLLRHIKL
B28: 46L_47G_49P_50I_52G_53F_54R_55C_67L_, Q9UKT9 (peptide)
chain: LGCPICGFRCTQKGNLLRHIKL
B29: 46L_47W_49P_50I_52G_53F_54R_55C_67L_, Q9UKT9 (peptide)
chain: LWCPICGFRCTQKGNLLRHIKL
B30: 46L_47A_49P_50I_52G_53F_54N_55C_67L_, Q9UKT9 (peptide)
chain: LACPICGFNCTQKGNLLRHIKL
B31: 46L_47W_49P_50I_52G_53F_54N_55C_67L_, Q9UKT9 (peptide)
chain: LWCPICGFNCTQKGNLLRHIKL
B32: 46L_47I_49P_50I_52G_53F_54R_55C_67L_, Q9UKT9 (peptide)
chain: LICPICGFRCTQKGNLLRHIKL
B33: 46L_47D_49P_50I_52G_53F_54N_55C_67L_, Q9UKT9 (peptide)
chain: LDCPICGFNCTQKGNLLRHIKL

Target: T1, CRBN, Q96SW2
Test: log2 fold change of degron read counts, EGFP-low vs EGFP+ sorted cells (limma voom), compound-induced degradation; higher = more compound-induced degradation of the degron-EGFP fusion; degrons are variants of IKZF1/3 zinc finger 2; compound dose not given here
Conditions: Jurkat, 18 h
[1] = compound: compound 19 (5-tert-butyl-thalidomide)
[2] = compound: compound 22 (5-morpholino-thalidomide)
[3] = compound: compound 33 (diphenyl IMiD analogue)
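Further: pooled lentiviral library of zinc finger degron-EGFP fusions in mCherry-positive Jurkat cells, FACS-sorted after compound exposure, with degron abundance counted by next-generation sequencing.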

| Sequence | log2 fold change of degron read counts [1] | log2 fold change of degron read counts [2] | log2 fold change of degron read counts [3] | log2 fold change of degron read counts (compound: thalidomide) |
| --- | --- | --- | --- | --- |
| B1 | -1.83 | -1.33 | -1.16 | 1.3 |
| B2 | -0.407 | -0.959 | 0.146 | 1.04 |
| B3 | 0.0895 | 0.838 | 1.45 | 0.286 |
| B4 | 0.812 | 1.08 | 1.35 | 1.76 |
| B5 | 2.79 | 2.57 | 1.22 | 2.27 |
| B6 | 0.112 | 1.65 | 0.899 | 1.78 |
| B7 | -1.28 | -2.03 | -2.25 | -0.57 |
| B8 | 2.28 | 2.4 | 1.58 | 1.74 |
| B9 | 1.52 | 0.801 | 0.131 | 1.04 |
| B10 | 1.35 | 1.29 | 2.04 | 3.44 |
| B11 | 2.94 | 3.54 | 3.02 | 3.44 |
| B12 | -0.925 | 0.39 | 2.43 | 1.39 |
| B13 | 0.125 | 2.29 | 1.28 | 2.99 |
| B14 | 3.24 | 3.2 | 1.81 | 1.69 |
| B15 | 3.37 | 2.7 | 1.18 | 2.12 |
| B16 | 1.36 | 0.957 | 2.19 | 1.18 |
| B17 | 0.221 | 0.434 | 1.03 | -0.871 |

| Sequence | log2 fold change of degron read counts [1] | log2 fold change of degron read counts [2] | log2 fold change of degron read counts [3] | log2 fold change of degron read counts (compound: thalidomide) |
| --- | --- | --- | --- | --- |
| B18 | -3.15 | -2.82 | -1.17 | -1.87 |
| B19 | -1.27 | -1.39 | -1.75 | -2.2 |
| B20 | -2.46 | -3.02 | -2.83 | -2.57 |
| B21 | -3.32 | -3.15 | -3.35 | -3.61 |
| B22 | 1.9 | -1.51 | -3.24 | -1.44 |
| B23 | -0.328 | 0.102 | -0.375 | 0.759 |
| B24 | -2.55 | -2.29 | -1.52 | -1.64 |
| B25 | -1.99 | -3.99 | -1.78 | -0.928 |
| B26 | -3.3 | -3.75 | -3.16 | -2.4 |
| B27 | -3.32 | -4.22 | -2.78 | -3.14 |
| B28 | 3.17 | 2.04 | 0.549 | 1.14 |
| B29 | 3.02 | 3.7 | 2.31 | 2.05 |
| B30 | 2.23 | 1.61 | 1.93 | 1.49 |
| B31 | 2.43 | 3.5 | 2.36 | 1.53 |
| B32 | 0.753 | 2.24 | 1.19 | 2.84 |
| B33 | -0.713 | -1.04 | -0.142 | 0.706 |
